Hits are enriched below; roughly 6% of the tested compounds scored in any of these assays.
D1 potentiator = potentiators of human D1 dopamine receptor | potentiation, % at 10 µM | actives 0.036% (n = 360,000) | P21728 | HEK293 TREx D1 cells, calcium flux, dopamine EC20 potentiation; in the data active means potentiation above about 30%
DRD3 agonist = activates the human D3 dopamine receptor; P35462; D3R DiscoveRx beta-arrestin cells, luminescence, 90 min; max activation, %; actives 0.58% (n = 410,000); AID 652048; in the data active means max activation above about 30%
Target sequence (P35462 whole entry, looked up): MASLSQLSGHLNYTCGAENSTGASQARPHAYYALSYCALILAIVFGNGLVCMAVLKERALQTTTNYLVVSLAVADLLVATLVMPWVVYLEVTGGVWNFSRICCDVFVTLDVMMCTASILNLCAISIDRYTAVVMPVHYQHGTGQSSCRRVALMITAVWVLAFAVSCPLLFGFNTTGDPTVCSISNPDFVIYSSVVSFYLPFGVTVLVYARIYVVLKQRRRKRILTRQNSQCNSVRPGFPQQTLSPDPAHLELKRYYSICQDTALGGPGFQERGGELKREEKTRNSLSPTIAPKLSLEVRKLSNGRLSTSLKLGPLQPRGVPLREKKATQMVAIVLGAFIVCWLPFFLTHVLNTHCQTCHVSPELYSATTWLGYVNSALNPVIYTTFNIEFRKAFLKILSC
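Agonist mode: compounds and dopamine controls were applied to plated cells for 90 min at 37 degrees C after an overnight attachment at 1500 cells/well. Luminescent read-out followed 30 - 60 minutes at room temperature with DiscoveRx detection reagent.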
DRD3 antagonist = D3 dopamine receptor (human) antagonism. P35462. D3R cells, DiscoveRx beta-arrestin luminescence, antagonist mode; hits give low values. max response, negative = inhibition, %. actives 2.5% (n = 360,000); in the data active means max response below about -50%; inconclusive means no clear call, values can overlap the other calls
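Cells expressing the human receptor were seeded at 1500 cells/well, incubated overnight at 37 degrees C in 5% CO2, then exposed to library compounds with dopamine controls for 90 minutes at 37 degrees C before luminescent detection.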
D1 antagonist = antagonists of human D1 dopamine receptor; HEK293 TREx D1 cells, calcium flux, dopamine EC80; hits give low values; activity change, negative = inhibition, % at 10 µM; AID 504652; actives 3.2% (n = 360,000); P21728; in the data active means activity change below about -30%
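Tetracycline-induced HEK293 Trex D1 cells, force-coupled to calcium, dye-loaded; compounds added and read 180 s, then EC80 dopamine added and calcium flux tracked kinetically another 180 s.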
D1 agonist = agonists of human D1 dopamine receptor; HEK293 T-REx D1 cells, calcium flux, agonist mode; actives 1% (n = 360,000); P21728; activation, % at 2 µM; in the data active means activation above about 30%
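Agonism was scored from calcium flux recorded over 180 s (1 read/s) after pintool compound addition, following a 10-cycle baseline. Cells were inducible force-coupled HEK293 TREx D1, plated overnight at 30 C and loaded with no-wash calcium dye.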
A number is an active result; 0 = inactive; ? = inconclusive; - = no result shown; ! = not confirmed by another sample.

SMILES	D1 potentiator	DRD3 agonist	DRD3 antagonist	D1 antagonist	D1 agonist
CCc1ccc(CNC(=O)Cn2nc(C)c3nn(-c4ccc(Cl)cc4)c(C)c3c2=O)cc1	0	0	-	0	0
COC(=O)CC1N(S(=O)(=O)c2ccc(C)cc2)c2ccccc2C1(C(=O)OC)C(=O)OC (stereo not drawn)	-	0	0	-	-
Cc1ccsc1C1C=C(c2cccc(Br)c2)Nc2ncnn21 (stereo not drawn)	0	0	0	0	43
CC(C)C[C@H](NC(=O)c1nc[nH]c1C(=O)NC(c1ccccc1)c1ccccc1)C(=O)OC(C)(C)C	0	0	0	-32.8	0
COc1ccc(/C=C/C(=O)c2ccccc2)cc1COc1ccccc1F	0	0	0	0	38
COc1cc(-c2nc3nc[nH]n3c2Nc2ccc(C(C)C)cc2)ccc1O	0	0	-	0	0
Cc1ccc(C(C)NC(=S)NCc2ccc(F)cc2)c(C)c1 (stereo not drawn)	0	0	0	0	51
Cc1ccn2cc(-c3ccc(NC(=O)c4ccco4)cc3)nc2c1	0	0	0	-33.4	0
CCOC(=O)[C@@H](NC(=O)CC[C@H]1O[C@@H](n2ccc(=O)[nH]c2=O)[C@H](O)[C@@H]1O)C(C)C	-	0	0	-	-
c1cc2c(cc1CN1CCOCC1)OCO2	0	0	0	0	0
CC(C)(CO)NCc1ccccc1OCC(=O)Nc1ccccc1	0	0	0	0	0
CCOC(=O)CSc1nc2ccccc2c(=O)n1NC(=O)c1ccccc1	0	35	0	0	0
N#Cc1c(NC(=S)NC(=O)c2ccccc2)sc2c1CCN(CCc1ccccc1)C2	0	-	-	0	48
CCN(CC)C(=O)c1sc2c(c1C)c(=O)n(Cc1ccccc1)c(=O)n2CC(=O)Nc1ccc(OC)cc1	0	0	-	-34.8	0
COc1ccc2nc(-c3ccccc3)cc(OC)c2c1	0	32.6	0	-60.5	0
COc1ccccc1C1CCN(Cc2ccc3ccccc3c2)CC1	0	0	-61.7	0	0
Cc1cccc(NS(=O)(=O)c2ccc3c(c2)n(C)c(=O)n3C)c1C	0	0	-	0	0
Cc1cc(-c2nnc(SCC(=O)c3ccc(Cl)cc3)o2)no1	0	0	0	-33.3	0
CCOC(=O)Cn1cc(/C=C(\C#N)C(=O)N2CCOCC2)c2ccccc21	0	0	0	0	0
CN(C1CCCCC1)S(=O)(=O)c1ccc2c(c1)c(=O)c(C(=O)N1CCN(c3ccccc3)CC1)cn2C	0	0	-	0	0
Cc1nc(N2CCN(c3ccccc3)CC2)c2c3c(sc2n1)CCC3	0	-	-	0	0
O=C(Nc1c(-c2ccc3c(c2)OCO3)[nH][nH]c1=O)c1ccccc1	-	0	-91.9	-	-
O=C1NC2(CCC3(CC2)OCCO3)NN1c1ccccc1	0	0	0	0	0
Cc1ccc(NC(=O)COC(=O)CCc2c[nH]c3ccccc23)cc1	-	0	0	-	-
CCCCOc1ccc(CSC(=N)N)cc1Cl	0	0	0	0	65
SMILES	D1 potentiator	DRD3 agonist	DRD3 antagonist	D1 antagonist	D1 agonist
O=C1C(=O)N(C2CCN(C(=O)c3cccc(Cl)c3)CC2)CCN1Cc1ccc(F)cc1	0	0	-	0	0
Nc1cc(N)c(OCC(F)(F)F)cc1OCC(F)(F)F	0	0	-56	0	0
CCN(CC)CCOC(=O)/C=C/c1ccccc1	0	0	-63	0	0
Cc1ccc(/C=C/C(=O)NC2CCCCCCC2)o1	0	0	-61	0	0
CN1CCN(C(=O)CCCN2C(=O)/C(=C/c3ccccc3)SC2=S)CC1	0	0	0	0	0
NC(=O)C[n+]1cccc(C(=O)Nc2ccccc2)c1	0	0	-67	0	0
O=C(Nc1nc2ccc(F)cc2s1)c1nc(S(=O)(=O)Cc2ccccc2)ncc1Cl	0	0	-	0	0
Cc1ccc(NC(=O)C(Cc2ccccc2)NS(=O)(=O)c2ccc3c(c2)oc(=O)n3C)cc1F (stereo not drawn)	0	0	-	0	0
Cc1ccc(-c2c(C(=O)N3CCN(c4cc(Cl)ccc4C)CC3)oc(=O)c3ccccc23)cc1	0	0	-	0	0
O=C(Nc1cc2c(cc1C(=O)c1ccccc1Br)OCCO2)c1ccccc1	0	0	-	0	0
COc1ccc(-c2nc(C)c(CCNC(=O)C(=O)Nc3ccccc3OC)s2)cc1	0	0	-	0	0
Cc1ccn2c(Nc3ccccc3)c(-c3ccccn3)nc2c1	0	0	-73.8	0	0
Oc1ccc(Br)cc1C1C=C(c2ccc3c(c2)OCO3)NC(c2c(F)cccc2Cl)N1 (stereo not drawn)	0	-	-	-56	0
CCOc1ccc(C2CC(c3ccccc3C)n3ncnc3N2)cc1 (stereo not drawn)	-	0	0	-40	0
COc1cccc(N2CCN(C(=O)c3cnc4c(-c5ccccc5)c(C)nn4c3C)CC2)c1	0	0	-	0	0
Cc1ccc2c(c1)C1CN(C)CCC1N2S(=O)(=O)c1cccc(C(F)(F)F)c1 (stereo not drawn)	0	0	0	0	0
CCOC(=O)C1CCN(C/C=C/c2ccccc2[N+](=O)[O-])CC1	0	0	-56	0	0
CCOc1cc(C(=O)Nc2cc3c(cc2N2CCCC2)n(C)c(=O)c(=O)n3C)cc(OCC)c1OCC	0	0	-	0	0
COc1ccccc1CN=C1NC(=O)C(CC(=O)Nc2ccc(C(C)=O)cc2)S1 (stereo not drawn)	0	52.6	0	0	0
CC(C)(C)c1cc(C(F)(F)F)nc(SCCCNC(=O)c2ccco2)n1	0	0	0	-38	0
O=C(N/C(=C/c1ccc(Br)cc1)C(=O)N1CCCCC1)c1ccccc1F	0	0	-57	0	0
CCN1CCN(C(c2ccc(Cl)cc2)c2c(O)cc(C)n(CCOC)c2=O)CC1 (stereo not drawn)	0	0	-	-39	0
CC(OC(=O)c1ncc(Cl)c(Cl)c1Cl)C(=O)NC1CCCCC1C (stereo not drawn)	0	0	0	-32	0
Cc1ccc(OCCn2cnc3c2c(=O)n(C)c(=O)n3C)cc1	0	0	0	-32	0
COc1cc(C(=O)Nc2ccc(-c3nc4ccccc4o3)c(O)c2)cc(OC)c1OC	0	0	-	0	0
SMILES	D1 potentiator	DRD3 agonist	DRD3 antagonist	D1 antagonist	D1 agonist
Cc1ccc(C)c(Cn2c(=O)n(Cc3ccc4c(c3)OCO4)c(=O)c3oc4ccccc4c32)c1	0	0	-	0	0
COc1ccc(CN2CC(COCc3ccccc3)Oc3ccccc3S2(=O)=O)cc1 (stereo not drawn)	-	40.9	0	-	-
Cc1c(C)n(Cc2ccccc2)c2ccc(C(=O)NCCCN3CCOCC3)cc12	0	0	0	0	0
CCOC(=O)c1ccc(NC(=O)CSc2nc(-c3ccc(F)cc3)cc(C(F)(F)F)c2C#N)cc1	0	0	-	0	0
COc1ccc(N2CCN(C(CNC(=O)C(=O)NCc3ccc(C)cc3)c3cccnc3)CC2)cc1 (stereo not drawn)	0	0	-	0	0
O=S(=O)(/C=C/C=C/S(=O)(=O)c1ccccc1)c1ccccc1	-	0	-101	-	-
Cc1c(C(=O)NCc2nnc(-c3ccccc3)o2)oc2c(F)cccc12	0	0	0	0	0
c1ccc(COc2ccc(OCCCCN3CCCC3)cc2)cc1	0	0	0	-34	35
